The full list was thinned out, with hits kept by preference.
CHX counter: Cycloheximide Counterscreen for Small Molecule Inhibitors of Shiga Toxin; cell reporter, cycloheximide protein synthesis inhibition counterscreen; max response, %; hit rate 12% among 300,000; in the data active means max response mostly above about 13%, no sharp cut-off; inactive means mostly below about 14%; further: read at 38.3 µM for the half of the compounds with a filed dose; 0% is about no effect
Shiga inhibitor: A qHTS for Small Molecule Inhibitors of Shiga Toxin. Vero cells, Shiga toxin protein synthesis inhibition reporter. inhibition, % at 38.7 µM. hit rate 9.2% among 290,000; in the data active means inhibition mostly above about 28%, no sharp cut-off; inactive means mostly below about 43%; further: 0% is about no effect
AmpC inh detg: qHTS Inhibitors of AmpC Beta-Lactamase (assay with detergent) | AmpC hydrolysis of nitrocefin, absorbance 480 nm, 0.01% Triton | Potency, µM (top dose mostly 114 µM), without a hit: at the highest dose activity change, negative = inhibition, hits mostly inhibitors | hit rate 0.041% among 370,000;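 further: potency means the concentration at half of the fitted maximal effect; 0% = no-compound wells and -100% = no-enzyme wells; nearly all actives have a fitted effect of over 25% in size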
Target sequence (P00811 whole entry, looked up): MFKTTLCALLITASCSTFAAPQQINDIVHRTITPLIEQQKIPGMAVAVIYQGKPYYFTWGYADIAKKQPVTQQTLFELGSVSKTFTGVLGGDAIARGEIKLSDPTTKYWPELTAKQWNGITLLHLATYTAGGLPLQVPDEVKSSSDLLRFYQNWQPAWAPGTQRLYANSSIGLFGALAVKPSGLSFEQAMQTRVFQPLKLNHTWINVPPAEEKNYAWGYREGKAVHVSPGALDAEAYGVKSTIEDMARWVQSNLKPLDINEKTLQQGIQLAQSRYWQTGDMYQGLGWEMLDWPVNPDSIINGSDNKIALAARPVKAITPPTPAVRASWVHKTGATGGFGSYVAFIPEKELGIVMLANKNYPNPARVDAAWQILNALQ
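20 mM phosphate pH 7.0 + 0.01% (detergent screen) or 0.0001% Triton X-100; 5.3 nM AmpC reagent; cpd preinc 15 min RT; nitrocefin (800 uM stock) to start; A480 q20 s × 4 min; Activity was normalised to no-enzyme and no-compound control wells.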
AmpC no deterg: qHTS Inhibitors of AmpC Beta-Lactamase (assay without detergent) | P00811 | AmpC nitrocefin hydrolysis, absorbance 480 nm, 0.0001% Triton | Potency, µM (highest dose often 57.1 µM), inactives show top-dose activity change, negative = inhibition, usual class: inhibitors | hit rate 0.52% among 330,000 | AID 485341, 2010;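 further: potency means the concentration at half of the fitted maximal effect; plate controls were no compound for no effect and no enzyme for full effect; nearly all actives have a fitted effect of over 20% in size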
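20 mM phosphate pH 7.0 + 0.01% (detergent screen) or 0.0001% Triton X-100; 5.3 nM AmpC reagent; cpd preinc 15 min RT; nitrocefin (800 uM stock) to start; A480 q20 s × 4 min; Activity was normalised to no-enzyme and no-compound control wells.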
SARS PLpro yeast: qHTS of Yeast-based Assay for SARS-CoV PLP; S. cerevisiae expressing SARS-CoV PLpro, growth rescue; Potency, µM (series often up to 32.9 µM), for inactives: at the highest dose activity, positive = growth rescue, hits mostly activators; hit rate 0.19% among 330,000; calls by dose curve; further: potency means the concentration at half of the fitted maximal effect; 0% is about no effect; nearly all actives have a fitted effect of over 55% in size
AMA1 RON2 block: qHTS for Inhibitors of AMA1-RON; Towards Development of Antimalarial Drug Lead: Primary Screen. Plasmodium falciparum AMA1 (3D7) - RON2 peptide interaction. AlphaScreen AMA1-biotinylated RON2 peptide binding. Potency, µM (top dose mostly 58.2 µM), inactives show at the top dose activity change, negative = inhibition, most hits filed as inhibitors. hit rate 0.2% among 360,000;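 further: potency means the concentration at half of the fitted maximal effect; 0% = vehicle wells and -100% = peptide control; nearly all actives have a fitted effect of over 45% in size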
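AMA1 (3D7) with his tag at 25 nM final met compounds first, then biotinylated RON2 peptide at 25 nM; detection used donor plus acceptor beads, 10 µg/mL apiece, read by AlphaScreen after 30 min at room temperature.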
* = called active by the depositor; ? = inconclusive; . = no result shown; + = active, no number. Unless noted, the call rests on the fitted dose curve; in most records, active means well fitted curve in the direction sought with a large enough effect; inconclusive means small, poorly fitted or top-dose-only effect, or another doubt; inactive means no such curve, though single readings can be large; an effect the other way counts as inactive or inconclusive.

SMILES	CHX counter	Shiga inhibitor	AmpC inh detg	AmpC no deterg	SARS PLpro yeast	AMA1 RON2 block
CC(C)(C)c1ccc(NC(=S)NCCc2ccccn2)cc1	17.1*	29.3	-2.5%	-15.6%	-1.6%	13.2%
C#CCCOC(=O)Nc1ccccc1	+	21.5	6.1%	-11.2%	1.4%	3.6%
CCc1ccc(CNCc2cccs2)cc1	28.9*	54.7*	3.5%	-27.9%	0.3%	11.1%
N/C(=N\OC(=O)CCCN1C(=O)c2ccccc2C1=O)c1ccc(Br)cc1	.	.	.	.	.	-15.5%
O=C(Nc1ccc(Oc2cccc3ccccc23)cc1)c1ccco1	29.4*	44.3	-5.3%	-10.8%	-39.3%	-7.6%
COc1cc2c(cc1OC)CN(c1ncccc1[N+](=O)[O-])CC2	25.4*	54.5*	1.7%	-6.1%	1.1%	-18.9%
CCn1cc(C(=O)O)c(=O)c2cc3c(cc21)OCO3	-2.1	14.2	-1.2%	-15.2%	3.3%	.
O=C(CC1CCCCC1)NCc1cn2ccsc2n1	-4.8	-15.9	?	-15.8%	3.0%	-1.6%
CC(=O)Cc1nsc(NC(=O)c2ccc(-c3ccccc3Cl)o2)n1	37.0	12.2	1.1%	-13.7%	-10.6%	125.2%
Cc1csc(CNc2ncnc3ccc(-c4cccnc4)cc23)c1	.	.	-3.9%	-17.4%	1.9%	.
COc1cc(N/N=C/c2ccc(N(C)C)cc2)ncn1	44.8*	97.4*	-2.9%	-8.2%	0.2%	-10.2%
Cc1cccc(CN2CCN(c3ncccn3)CC2)c1	-2.0	1.9	-8.6%	-3.6%	1.2%	3.7%
Cn1c(C(=O)NCC2CCCO2)cc2c(=O)n(C)c3ccccc3c21 (stereo not drawn)	-2.5	11.0	?	29.3%	-2.2%	-0.2%
O=S(=O)(N/N=C\c1cn(-c2ccccc2)nc1-c1ccccc1)c1ccccc1	12.7	17.4	0.3%	-49.0%	6.9%	-10.8%
CC(=O)Nc1ccc2sc(C)nc2c1	-3.4	-3.3	-7.0%	-1.2%	0.2%	-6.4%
Cc1ccc(C(C)C)c(OCc2n[nH]c(=S)o2)c1	-5.9	1.8	1.1%	10.1%	0.2%	35.6%
CCN1CCN(C(=O)C2CCN(c3nnc(-n4c(C)ccc4C)s3)CC2)CC1	-3.8	13.1	-6.6%	15.3%	-0.9%	-1.8%
CC(=O)Nc1ccc(SCC(=O)c2cc(C)n(Cc3cccs3)c2C)cc1	77.2*	100.8*	8.5%	-3.2%	10.3%	13.9%
COc1ccc2c(c1)CCc1c(C(=O)NCCc3ccc(OC)c(OC)c3)noc1-2	-0.7	4.3	2.6%	55.5%	6.9%	-4.1%
Cc1nc2scc(-c3ccc(C(C)C)cc3)c2c(=O)n1N	4.1	-3.3	-0.3%	0.5%	-3.1%	-13.7%
Cc1ccc(/C=N/NC(=O)c2ccccc2OCc2cccc(Br)c2)o1	15.2*	-9.2	-2.5%	-25.3%	-15.0%	11.9%
S=C(Nc1ccc2c(c1)OCCO2)Nc1ccc2c(c1)OCO2	56.9*	119.8*	-6.4%	-31.6%	0.1%	26.4%
CCCSc1ccc([C@@H]2[C@H]3C(=O)N(CC)C(=O)[C@H]3[C@]3(C(=O)OC)CCCN23)cc1OC	.	.	-17.6%	186.3%	6.2%	-9.3%
COc1ccccc1/C=C/C=N/n1c(-c2ccccn2)n[nH]c1=S	33.9*	63.8*	-1.4%	-21.2%	2.2%	-50.4%
N#C/C(=C(/O)CCl)c1nc(-c2ccccc2)cs1	21.3*	52.4*	-4.5%	-28.2%	-0.5%	8.1%
SMILES	CHX counter	Shiga inhibitor	AmpC inh detg	AmpC no deterg	SARS PLpro yeast	AMA1 RON2 block
O=C(OCc1ccc(C(=O)c2ccccc2)cc1)c1cccc(-c2nnc(-c3ccccc3)o2)c1	22.2*	63.7*	6.1%	-6.3%	-3.2%	1.5%
COc1cccc(-c2nc(-c3cccs3)no2)c1	43.1*	57.0*	7.8%	-24.2%	-1.9%	2.3%
O=[N+]([O-])c1ccc(-c2csc(Nc3ccccc3)[n+]2Cc2ccccc2)cc1	32.7*	28.5*	-14.9%	-12.3%	-35.5%	?
O=C(Nc1ccc(N2CCN(C(=O)c3ccco3)CC2)cc1)c1ccccc1F	22.1*	24.0	?	-1.7%	0.6%	17.3%
CCOc1ccc(C(=O)Nc2cc(-c3nc4cc(OC)ccc4o3)ccc2C)cc1[N+](=O)[O-]	.	.	1.9%	.	.	.
CCOC(=O)C1CCN(C(=O)CN2C(=O)c3ccccc3S2(=O)=O)CC1	.	.	-8.7%	-9.4%	-5.5%	5.9%
CC(=O)c1cnc2cc(-c3ccc(C)cc3)nn2c1C	25.8*	13.4*	-11.0%	-1.0%	-2.3%	11.4%
CCN(CC)C(=O)C(=O)Nc1ccc(Oc2ccccc2)cc1	23.8*	78.0*	2.1%	45.9%	-2.0%	4.5%
Cc1ccc(NC(=O)Cc2coc3c(C)c(C)ccc23)cc1Cl	.	.	-8.5%	.	.	.
CCc1nnc(NC(=O)c2ccc(Br)o2)s1	1.2	-2.3	?	-0.7%	3.1%	9.8%
Cc1cccc(NC(=S)N/N=C/c2ccc3c(c2)OCO3)c1	49.2*	+	5.2%	-34.3%	?	1.7%
COc1ccccc1C1CC(c2ccco2)=NN1c1ccccc1 (stereo not drawn)	-3.2	-11.7	-1.8%	-38.3%	-32.8%	?
CNC(=O)c1cc2c(s1)-c1ccccc1CC2	48.8*	99.8*	-4.6%	-1.0%	-4.3%	1.8%
CCOc1cccc(/C(O)=C2/C(=O)C(=O)N(Cc3cccnc3)C2c2ccco2)c1 (stereo not drawn)	22.2*	49.6	-5.2%	-18.5%	-26.4%	10.9%
Cc1ccnc(Nc2nc3ccccc3o2)n1	6.5	-0.4	?	0.0%	-11.2%	147.6%
O=C1c2ccccc2C(Nc2ccc3c(c2)OCCO3)N1Cc1ccc2c(c1)OCO2 (stereo not drawn)	31.1*	61.7*	?	10µM*	-21.0%	?
CC(C)CCNC(=O)c1ccc2c(c1)ncn2C1CCCCC1	19.2	42.0*	1.0%	-2.9%	-2.7%	-2.7%
COc1ccc(NC2c3ccccc3C(=O)N2c2ccccn2)cc1Cl (stereo not drawn)	17.6	-8.8	?	-11.4%	25.3%	-17.3%
Cc1cc(C)cc(N(CC(=O)NC2CCCCC2)C(=O)c2csnn2)c1	-4.8	15.0	5.0%	-3.0%	-1.5%	-2.4%
COc1ccc(C2=C(C)C(=O)N(Cc3ccc(C(=O)Nc4ccc(F)cc4C)cc3)S2(=O)=O)cc1	.	.	-1.9%	.	.	.
Cn1c(SCc2ccccc2)nnc1-c1cnccn1	37.0*	97.4*	?	-5.8%	6.0%	-2.8%
Cc1ccc(OCC(=O)Nc2ccc(F)cc2)cc1	46.6*	39.9*	-2.9%	-19.4%	-3.0%	12.8%
CC(NC(=O)c1cc(-c2ccccn2)nc2ccc(Cl)cc12)C1CCCO1 (stereo not drawn)	8.7	-31.1	1.2%	100.3%	-1.7%	-10.0%

Compound activity from PubChem BioAssay.
